Screening data (PubChem)
GLP-1R agonist: GLP-1 receptor (human) agonism; P43220; HEK293 GLP-1R CRE-luciferase, luminescence, 4-6 h; cells express a hypersensitive GLP-1R form; Potency, µM (titrated, usually from 45.6 µM), usual class: activators; 380,000 tested, 0.007% active
GLP1R inv ag: acts as inverse agonist at human GLP-1 receptor. P43220. HEK293 GLP-1R CRE-luciferase, luminescence, 24 h; GLP-1R form is constitutively active. Potency, µM (titrated, usually from 38.3 µM), hits mostly inhibitors. 410,000 tested, 1.6% active. AID 624417; further: nearly all actives have a fitted effect of over 55% in size
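Assay principle: reduced luminescence from a cAMP-responsive reporter in HEK293 cells co-expressing a constitutively active GLP-1R. Conditions: 24 hr compound incubation, 37 deg C, 5% CO2.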
TSHR antagonist: antagonists of human thyroid stimulating hormone receptor. P16473. TSHR-expressing cells, TSH-stimulated cAMP HTRF, 2 h; stronger effect = lower value. activity change, negative = inhibition, % at 11.5 µM. 330,000 tested, 0.2% active. AID 504810;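 active means activity change below a set negative limit, meaning inhibition stronger than a set level, cut at about -70% in these data; inconclusive means activity change between two set negative limits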
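TSHR-expressing cells, 200/well, pre-treated with compound, then stimulated with EC80 TSH (4nM final) for 2 hours at 37 deg C. cAMP measured by competitive HTRF: anti-cAMP cryptate antibody in lysis buffer plus cAMP-d2, read after 30 minutes at room temperature.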
PTHR1 agonist: agonists of human PTHR1 parathyroid hormone receptor; HEK293 GP2 PTHR1 cells, GloSensor cAMP luminescence, 1 h; 410,000 tested, 0.075% active; Potency, µM (doses to about 115 µM), hits mostly activators; AID 743266; further: nearly all actives have a fitted effect of over 55% in size
Target sequence (Q03431 whole entry, looked up): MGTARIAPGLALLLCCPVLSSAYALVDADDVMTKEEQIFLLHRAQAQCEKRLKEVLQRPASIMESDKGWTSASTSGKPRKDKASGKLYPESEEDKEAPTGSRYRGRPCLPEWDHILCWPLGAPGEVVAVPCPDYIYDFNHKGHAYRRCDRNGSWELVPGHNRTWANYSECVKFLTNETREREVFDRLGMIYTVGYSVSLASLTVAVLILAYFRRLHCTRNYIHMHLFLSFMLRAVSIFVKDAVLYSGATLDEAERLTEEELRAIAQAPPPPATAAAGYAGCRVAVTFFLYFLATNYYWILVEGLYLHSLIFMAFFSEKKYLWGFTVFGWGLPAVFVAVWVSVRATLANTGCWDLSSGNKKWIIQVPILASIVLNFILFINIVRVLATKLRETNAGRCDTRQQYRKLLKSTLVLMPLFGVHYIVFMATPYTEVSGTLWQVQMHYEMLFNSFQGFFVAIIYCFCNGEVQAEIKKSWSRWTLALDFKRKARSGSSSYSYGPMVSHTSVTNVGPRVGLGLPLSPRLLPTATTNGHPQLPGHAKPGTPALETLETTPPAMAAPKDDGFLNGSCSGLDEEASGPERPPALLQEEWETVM
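HEK-293-derived GP2 cells expressing PTHR1 and a GloSensor cAMP reporter, 3,000/well, plated overnight, given luciferin plus IBMX (each 0.5 mM as added) for 1 h at 37 °C, then compound for 1 h at 37 °C. Luminescence was read after 15 min at room temperature.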
HEK293 tox: cytotoxicity counter-screen for GLP-1 receptor inverse agonists. 410,000 tested, 0.13% active. Potency, µM (doses to about 38.3 µM), most hits filed as inhibitors. HEK293 cAMP-luciferase reporter cells, luminescence, 24 h. AID 624418;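 further: loss of luciferase light is scored as toxicity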
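Seeding density was 200 cells/uL; after overnight-length (12 h) culture, 23 nL compounds went on for 24 h at 37 °C. Readout used a luciferase detection reagent, luminescence taken after 12 min at room temperature.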
Numbers stand for hits; . = inactive; ? = inconclusive; / = not tested or not shown. Hits are enriched below; roughly 1.8% of the tested compounds scored in any of these assays. Unless noted, the call rests on the fitted dose curve; in most records, active means well fitted curve in the direction sought with a large enough effect; inconclusive means small, poorly fitted or top-dose-only effect, or another doubt; inactive means no such curve, though single readings can be large; an effect the other way counts as inactive or inconclusive.

SMILES	GLP-1R agonist	GLP1R inv ag	TSHR antagonist	PTHR1 agonist	HEK293 tox
c1ccc(CN2CCC(Nc3nc(-c4ccccc4)nc4ccccc34)CC2)cc1	.	5µM	.	.	?
O=C1[C@@H]2Cc3c([nH]c4ccccc34)C(c3cccc(Br)c3)N2C(=O)CN1C1CCN(Cc2ccccc2)CC1 (some centres undefined)	.	3.16µM	.	.	?
CCNC(=S)N/N=C(\C)c1cc2ccccc2o1	.	4.5µM	.	.	?
COc1cccc(N2CCN(S(=O)(=O)c3ccc(-c4cc(C(F)(F)F)on4)s3)CC2)c1	/	.	/	.	.
Cc1nn(CC(=O)NCCc2ccccc2Cl)c(=O)c2nn(-c3ccccc3)c(C)c12	/	.	/	.	.
CC(C)(C)OC(=O)N1CCC(c2c(C(=O)Nc3ccc4c(c3)OCCO4)cnn2-c2ccccc2)CC1	/	?	/	.	.
CC(C)c1ccc(NC(=O)C(c2ccc3c(c2)OCO3)N2CCN(C(=O)c3ccco3)CC2)cc1 (centres undefined)	.	10µM	.	.	.
Cc1ccc(NC(=O)c2cccc3c(=O)c4c([nH]c23)CCCC4)c(C)c1	/	?	/	.	.
O=C(c1cccc(Br)c1)c1cn(-c2ccccc2)nc1C(=O)c1ccccc1	.	3.5µM	.	.	.
Fc1ccc(Cc2cn3cc(-c4ccccc4)nc3s2)cc1	.	5.62µM	/	.	.
O=C(CNC(=O)c1ccc2c(c1)OCO2)Nc1cccc(Br)c1	.	?	.	.	.
CN(CCC#N)c1ccc(/C=C(\C#N)c2ccccn2)cc1	.	?	.	.	.
COc1ccc(NC(=O)CSCc2cnn(-c3ccccc3)c2-n2cccc2)cc1	/	?	/	.	.
Cc1ccccc1CN(C)C(=O)COC(=O)c1ccc2[nH]c(C)c(C)c2c1	.	8.9µM	.	.	.
CN1C(CSCC(F)(F)F)Nc2cc(Cl)c(S(N)(=O)=O)cc2S1(=O)=O (centres undefined)	.	/	/	/	/
CCOc1ccc(/C=C/C(O)=C2/C(=O)NC3(C)CC2c2ccccc2O3)cc1OC (centres undefined)	.	?	.	.	.
COc1ccc(CC(=O)NCC(c2ccc(N(C)C)cc2)N2CCOCC2)cc1 (centres undefined)	/	.	/	.	.
CS(=O)(=O)c1ccc(-c2csc(N3CCC(C(N)=O)CC3)n2)cc1	/	/	.	/	/
COc1ccc(NC(=O)CCS(=O)(=O)c2ccccc2Cl)cc1S(=O)(=O)Nc1ccc(Cl)cc1	.	6.31µM	.	.	.
C/C(=N\NC(=S)NCCc1ccccc1)c1cccc(Br)c1	.	.	.	.	?
CCn1c(SCC(=O)c2cc(C)n(C)c2C)nnc1-c1ccccc1	.	.	.	.	.
Cc1ccc(OCC(=O)N(c2ccc(C)cc2)S(=O)(=O)c2ccc(Cl)cc2)cc1	/	.	/	.	.
Fc1ccc(-n2ncc3c(NCCC4=CCCCC4)ncnc32)cc1	/	.	/	.	.
Cc1cccc(S(=O)(=O)Nc2cc(Cl)ccc2N2CCOCC2)c1	.	10µM	.	.	.
CC1CCN(C(c2cccs2)c2nnnn2Cc2ccccc2)CC1 (centres undefined)	.	10µM	.	.	.
SMILES	GLP-1R agonist	GLP1R inv ag	TSHR antagonist	PTHR1 agonist	HEK293 tox
NC(=O)c1cc(S(=O)(=O)NCc2cccc(Br)c2)cs1	.	.	.	.	.
O=C(/C=C/c1ccc([N+](=O)[O-])cc1)Nc1ncc([N+](=O)[O-])s1	.	13µM	.	.	?
Cc1ccc(C)c(N2CCN(CCCNC(=O)Cn3c(-c4cccs4)cc4ccccc43)CC2)c1	/	?	/	.	.
COc1ccc(-c2nc(SCC(=O)NC3CCCC3)c(-c3ccccc3)[nH]2)cc1OC	/	.	/	.	.
Cc1cc(CC(C)C)n(-c2nc3ccccc3c(=O)n2OCc2ccccc2)n1	.	7.1µM	.	.	.
Cc1ccccc1OCC(=O)Nc1ccc(N2CCN(C)CC2)c(Cl)c1	.	4.47µM	.	.	.
O=C(Cc1cccs1)NC1CC(=O)N(c2ccccc2)C1 (centres undefined)	/	.	/	.	.
COc1cccc(C2CCCN2Cc2nc(CCC(C)C)no2)c1 (centres undefined)	.	?	.	.	.
CCSc1nnc(NC(=O)NC(C)(C(F)(F)F)C(F)(F)F)s1	.	10µM	.	.	.
CCCCN1C[C@H](CSC)[C@@H](CC(=O)Nc2ccc(Br)cc2)C1=O	.	?	/	.	.
CCN1CCN(C(=O)c2cnn3c(C(F)F)cc(-c4ccc(C)cc4)nc23)CC1	.	?	.	.	.
S=C(NCCCN1CCOCC1)N1CCN(c2nc(-c3ccc(Cl)cc3)cs2)CC1	.	3.5µM	.	.	?
c1ccc(C(c2ccccc2)N2CCN(Cc3nnnn3C3CCCC3)CC2)cc1	.	7.9µM	.	.	.
OCCC1CN(Cc2nc(-c3ccccc3)cs2)CCN1CCc1ccccc1 (centres undefined)	.	10µM	.	.	.
CCCCNC(=S)Nc1ccc2nc(N3CCN(CC)CC3)cc(C)c2c1	.	?	.	.	?
CCN(CC)CCCNC(=O)Cn1nc(N2CCN(c3ccccc3OC)CC2)ccc1=O	/	.	/	.	.
O=C1NC[C@H](c2ccccc2)OC(=O)[C@@H](Cc2ccc(F)cc2)C/C=C\C[C@H]1CC(=O)N(CCO)Cc1ccccc1	.	.	.	.	.
COc1cc(-c2nc(-c3ccccc3)c(-c3ccc(Br)cc3)[nH]2)cc(OC)c1O	/	11.2µM	/	.	.
O=C1[C@H]2[C@@H](c3ccccc3)N[C@]3(CCCN(Cc4ccccc4)C3=O)[C@H]2C(=O)N1Cc1ccccc1	.	.	/	.	.
COc1ccc(Cl)cc1NC(=O)CSc1nc2ccccc2nc1N1CCCCC1	/	.	/	.	.
Cc1nnc(N2CCC(C(=O)NCCC(C)C)CC2)c2nn(-c3ccc(Cl)cc3)c(C)c12	/	.	/	?	.
Cc1cccc(C)c1NC(=O)c1ccc(-c2ccc(Cl)cc2Cl)o1	.	1.6µM	.	.	.
CCCCSc1nc2c([nH]1)c(=S)n(C)c(=O)n2C	.	?	/	.	?
COCCNC(=O)c1cccc(OC2CCN(Cc3ccc(C(=O)OC)cc3)CC2)c1	.	.	.	.	.
O=C(Nc1ccccc1C(=O)N1CCN(c2cccc(Cl)c2)CC1)C1=CSCCO1	.	?	-132	.	.
Cc1ccc(CSc2nc3c(c(N(C)C)n2)CCCC3)cc1	.	11.2µM	.	.	.
CCCN(C(=O)CCc1nc(-c2ccc(C)cc2)no1)c1ccc(OCC)cc1	/	11µM	/	.	.
O=C(OCC(F)(F)F)c1cccc(COc2ccc3ccccc3c2)c1	.	2.24µM	.	.	.
